Results as given in paper PMC4336329 (PLoS ONE, 2015).
Among all 310,000 compounds or so, about 14,000 (4.5%) showed an effect of 50% or more. The effect is printed as a negative number. The entries come from a sample that favours strong results as a whole.

These molecules were tested against human ether-à-go-go-related gene (hERG) potassium channel (human, UniProt Q12809) (assay: primary screen, population patch clamp on CHO cells stably expressing hERG; higher = less effect of the substance).
Sequence of human ether-à-go-go-related gene (hERG) potassium channel (Q12809 whole entry, looked up): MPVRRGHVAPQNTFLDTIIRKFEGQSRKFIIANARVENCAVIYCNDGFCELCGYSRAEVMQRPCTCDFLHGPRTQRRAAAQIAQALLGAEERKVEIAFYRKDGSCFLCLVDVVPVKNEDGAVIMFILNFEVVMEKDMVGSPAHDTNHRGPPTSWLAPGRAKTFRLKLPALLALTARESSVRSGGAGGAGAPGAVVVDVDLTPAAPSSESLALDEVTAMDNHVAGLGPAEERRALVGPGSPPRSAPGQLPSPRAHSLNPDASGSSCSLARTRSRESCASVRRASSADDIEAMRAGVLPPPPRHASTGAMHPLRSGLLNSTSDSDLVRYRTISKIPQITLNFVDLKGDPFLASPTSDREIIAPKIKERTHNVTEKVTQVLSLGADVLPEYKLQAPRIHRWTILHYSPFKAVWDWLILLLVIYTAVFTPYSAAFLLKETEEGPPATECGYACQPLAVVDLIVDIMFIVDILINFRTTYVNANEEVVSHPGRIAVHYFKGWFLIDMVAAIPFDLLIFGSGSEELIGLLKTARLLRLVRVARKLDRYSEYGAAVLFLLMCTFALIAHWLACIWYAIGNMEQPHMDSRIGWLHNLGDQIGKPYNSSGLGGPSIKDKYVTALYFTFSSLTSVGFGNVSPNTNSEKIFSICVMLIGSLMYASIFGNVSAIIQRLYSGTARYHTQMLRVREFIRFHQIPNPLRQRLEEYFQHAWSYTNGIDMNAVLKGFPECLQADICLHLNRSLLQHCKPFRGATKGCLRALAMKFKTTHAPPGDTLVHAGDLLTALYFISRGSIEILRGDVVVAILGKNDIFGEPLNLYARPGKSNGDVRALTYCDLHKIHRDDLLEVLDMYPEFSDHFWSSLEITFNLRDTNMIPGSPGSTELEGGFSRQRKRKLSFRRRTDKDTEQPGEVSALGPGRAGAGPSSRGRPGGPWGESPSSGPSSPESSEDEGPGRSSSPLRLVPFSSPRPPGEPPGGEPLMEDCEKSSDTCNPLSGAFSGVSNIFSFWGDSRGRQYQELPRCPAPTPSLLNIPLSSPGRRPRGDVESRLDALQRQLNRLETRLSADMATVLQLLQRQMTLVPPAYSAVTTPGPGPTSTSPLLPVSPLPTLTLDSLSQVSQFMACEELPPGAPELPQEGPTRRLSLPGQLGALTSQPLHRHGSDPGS
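Further: peak tail current of the secondary pulse compared with the same well before compound.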

Row | Compound | hERG current change (%, negative = inhibition) at 10uM [%]
1 | CN(C)S(=O)(=O)c1cccc(NC(=O)COC(=O)CCC(=O)c2ccc(F)cc2)c1 | -36
2 | Cc1ccc(C)c2sc(NC(=O)c3nc4ccccc4s3)nc12 | 2.76
3 | COCCCNC(=O)CSC1=Nc2ccccc2C2=NC(c3ccccc3)C(=O)N12 (stereo not drawn) | -22.2
4 | CCCCn1c(=O)c(C(=O)NCc2ccncc2)c(O)c2ccccc21 | -44
5 | Cc1ccc(S(=O)(=O)N(CC(O)CN2CCOCC2)c2cc(Cl)ccc2Cl)cc1.Cl (stereo not drawn) | -31.9
6 | CN1CC(=O)N(CC(=O)Nc2ccc(SC(F)F)cc2)C1=O | -23.5
7 | COC(=O)Cn1ccc2cc(S(=O)(=O)N3CCCCC3)ccc21 | -8.73
8 | CC(Oc1cccc(Cl)c1)C(=O)Nc1ccncc1 (stereo not drawn) | 3.81
9 | COc1ccc(-c2cc(O)cc(O)c2)cc1 | -3.33
10 | N#CCc1c(C#N)c(N)nc(N2CCN(S(=O)(=O)c3ccccc3F)CC2)c1C#N | -9.75
11 | O=C(C[n+]1cc(-c2ccc(Cl)cc2)n2c1CCC2)Nc1nc(-c2ccc(F)cc2)cs1.[Cl-] | -48.4
12 | CCn1c(CCNC(=O)c2cccs2)nnc1SCC(=O)Nc1cccc(Cl)c1 | -64.5
13 | CC1=C(C(=O)Nc2cc(C(=O)NCCC(C)C)ccc2C)SCCO1 | -52.4
14 | CN(CC(=O)Nc1ccc(S(=O)(=O)N2CCCC2)cc1)Cc1ccc(Cl)c(Cl)c1 | 0.187
15 | Cc1csc(Nc2ccc(Cl)cc2)[n+]1-c1ccc(Cl)cc1.[Br-] | 14.9
16 | COc1ccc(NC(=S)N2CCC(C(=O)c3ccc(C)cc3)CC2)c(OC)c1 | 24.7
17 | CCOC(=O)C1=C(C)OC(N)=C(C#N)C1c1cc(OC)c2c(c1)OCO2 (stereo not drawn) | -20.6
18 | Cc1ccccc1/C=C/C(=O)NCC(=O)N1CCC(N(C)C2CCCCC2C)CC1 (stereo not drawn) | -72.1
19 | COc1ccc2c(=O)c3c(=O)n(CCc4ccccc4)c(C(C)C)nc3oc2c1 | 5.79
20 | CSc1ncc(CN2CCN(CCC(C)C)C(CCO)C2)cn1 (stereo not drawn) | -1.45
21 | C=CCNC(=O)c1onc(CSc2ccc(F)c(F)c2)c1C(=O)NCC=C | -64.5

Row | Compound | hERG current change (%, negative = inhibition) at 10uM [%]
22 | COc1ccc(N2CCN(CCC3Oc4cc([N+](=O)[O-])ccc4NC3=O)CC2)cc1 (stereo not drawn) | -19.1
23 | O=C(C1CCN(C2CCN(Cc3ccc4cc(F)ccc4n3)CC2)CC1)N1CCCC1 | -77.3
24 | COc1ccc(C(=O)N/C(=C\c2ccc3c(c2)OCO3)C(=O)N2CCOCC2)cc1 | 19.6
25 | COc1cc2cc(CCCOC(=O)c3ccc(F)cc3)oc(=O)c2cc1OC | -29.5
26 | CCN(CC)CCCNC(=O)COc1ccc2oc3c(c2c1)CCCC3.Cl | -45.7
27 | CCN(c1ccccc1)S(=O)(=O)c1ccc(Cl)c(C(=O)N(CC2CCCO2)C2CCS(=O)(=O)C2)c1 (stereo not drawn) | -5.04
28 | CCOC(=O)C1=C(C)N=c2s/c(=C\c3ccc(OCC(=O)O)cc3)c(=O)n2C1c1ccccc1OC (stereo not drawn) | 12.8
29 | CCOC(=O)c1noc(C)c1C(=O)Nc1nc(C)cc(C)n1 | 11.5
30 | Cc1cc(N2CCN(Cc3nc(-c4ccc(F)cc4)oc3C)CC2)cc(C)n1 | -53.8
31 | COCc1ccc(CN2CCCCC2C(=O)Nc2ccc(Oc3ccccc3)nc2)o1 (stereo not drawn) | -0.373
32 | O=C(CSc1ncn[nH]1)Nc1ccc(Br)cc1F | -5.57
33 | C=CCn1c(O)c(C(C)=Nc2cccc(C(=O)O)c2)c(=O)[nH]c1=O | 1.4
34 | Cc1cc(Nc2ccc(O)cc2)n2c(nc3ccccc32)c1C#N | 16.6
35 | CCc1ccc(NC(=O)COc2cccc(-n3cnnn3)c2)cc1 | -68
36 | O=C(Nc1ccc2oc(-c3ccccc3Cl)nc2c1)c1cncc(Br)c1 | -8.01
37 | O=[N+]([O-])c1ccccc1NCc1ccccc1Cl | -4.13
38 | Cc1ccc(NC2c3ncccc3C(=O)N2C2CCCCC2)cc1 (stereo not drawn) | 5.93
39 | Cc1nn(Cc2ccccc2)c(C)c1C(=O)N1CCN(CC(=O)Nc2ccc(F)cc2)CC1 | -62.6
40 | Cc1oc(-c2cccs2)nc1CSCC(=O)NC1CC1 | -3.82
41 | O=C(Cc1ccccc1)Nc1scc(-c2ccccc2)c1C(=O)N1CCOCC1 | -57.4
42 | CC(C(=O)N=c1sc2ccccc2n1C)N1C(=O)C2CC=CCC2C1=O (stereo not drawn) | -40.2

Row | Compound | hERG current change (%, negative = inhibition) at 10uM [%]
43 | CCn1c(SCc2cccc(F)c2)nnc1-c1ccncc1 | -8.82
44 | N#Cc1c(N)n[nH]c1Cc1cccc2ccccc12 | 12.3
45 | O=C(NC1CCN(Cc2ccccc2)CC1)C1CCN(S(=O)(=O)c2cccc3nsnc23)CC1 | -23.7
46 | O=C(Nc1ccc(F)cc1)Nc1ccc2ccccc2n1 | 14.2
47 | COc1ccc(-n2c3c(cc(C(=O)NCc4ccco4)c2=O)C(=O)CC(C)(C)C3)cc1 | -56.6
48 | COc1cccc(CNCCc2c[nH]c3ccccc23)c1OC.Cl | -11.1
49 | CCCCCCCNC(=O)C1(CC2CC(c3ccc(Cl)cc3)=NO2)CCNCC1 (stereo not drawn) | -63.1
50 | Cc1cc(NC(=O)c2cccc(S(=O)(=O)N3CCOCC3)c2)c2ccccc2n1 | -16.2
51 | O=C(N/N=C/c1ccc(COc2ccc(Br)cc2)o1)c1ccco1 | 2.73
52 | COCCCn1c(SCC(=O)NC2CCCCC2)nnc1-c1ccco1 | -3.26
53 | Cc1ccc(NC(=O)N(CCCN2CCOCC2)Cc2cccs2)cc1C | -47.6
54 | CCn1c(=O)c(C(=O)NCCCc2ccccc2)c(O)c2ccccc21 | 8.18
55 | CC1CC(C)CN(CC(=O)c2cccs2)C1 (stereo not drawn) | -9.99
56 | O=C(NC1CCCN(Cc2ccc(Cl)cc2)C1)c1ccoc1 (stereo not drawn) | -50.1
57 | Cc1cccc(NC(=O)CN2CCN(CC(=O)Nc3ccc(-c4ccccc4)cc3)CC2)c1C | -17
58 | O=C(NCCCNc1ccc([N+](=O)[O-])cc1Cl)c1ccccc1F | -4.03
59 | COc1ccc(OC)c(N/C(N)=N/c2nc(C)cc(C)n2)c1 | -50.1
60 | COC(=O)COc1ccc(/C=C2/NC(=O)N(CC(=O)OC)C2=O)cc1 | 12.3
61 | O=C(O)c1ccccc1N1C(=O)C2C3c4ccccc4C(Br)(c4ccccc43)C2C1=O (stereo not drawn) | 18.4
62 | COc1ccccc1OCc1nc(Cc2ccc(Cl)cc2)no1 | -31.4
63 | COc1ccc(S(=O)(=O)N2CCN(CCc3ccccc3)CC2)c(OC)c1 | -25.6
